Results published in PubChem BioAssay (NCATS).
Results filed as inconclusive are left out. Activity calls are given as the source filed them. Calls follow the shape of the dose curve; as a rule, active = well fitted curve in the direction sought with a large enough effect; inconclusive = small, poorly fitted or top-dose-only effect, or another doubt; inactive = no such curve, though single readings can be large; an effect the other way counts as inactive or inconclusive. Where a SMILES comes first, the peptide text is derived from it. The star is where a group is joined. AMC = Cc1cc(=O)oc2cc(N*)ccc12; Cbz = O=C(OCc1ccccc1)*

Legend:
[1] = biological target: Calcium and integrin-binding protein 1 (Homo sapiens) (UniProt Q99828); assay: Primary qHTS for Identification of Calcium Integrin Binding Protein 1 (CIB1) Competitor (AID 1508620);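 also: GST tagged CIB1 binding a fluorescein labelled alphaIIb integrin peptide tracer; top concentration of the series differs between compounds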
Chain of Calcium and integrin-binding protein 1 (Homo sapiens) (Q99828 whole entry, looked up): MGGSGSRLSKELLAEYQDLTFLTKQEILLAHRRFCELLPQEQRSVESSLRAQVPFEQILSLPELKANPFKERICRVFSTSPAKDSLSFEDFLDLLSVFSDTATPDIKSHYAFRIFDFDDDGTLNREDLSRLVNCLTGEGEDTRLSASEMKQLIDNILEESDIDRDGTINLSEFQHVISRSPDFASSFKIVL
Outline: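 Fluorescence polarization competition: CIB1-GST (1 uM final) preincubated with compound 15 min at room temperature, then FITC-labeled alphaIIb peptide (100 nM final) added for another 15 min. Polarization read at Ex 480/Em 540.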

[2] = Primary qHTS for inhibitors of nuclear receptor binding SET domain protein 2 (NSD2) in an isogenic RCH-ACV NSD2 p.E1099K mutant (9B) (AID 1645876); also: nearly all actives have a fitted effect of over 70% in size
[3] = Primary qHTS for inhibitors of nuclear receptor binding SET domain protein 2 (NSD2) in an RCH-ACV wild type WT cells (2C) (AID 1645877); also: nearly all actives have a fitted effect of over 70% in size
% is scaled to controls: 0 for no effect and ±100 for the full control effect.

C=C(C)C(O)COc1ccc(CC(=O)O)cc1 (stereo not drawn)
inactive: Potency [1] | Potency [2] | Potency [3]

COc1ccc(N2CCN(CCCNC(=O)Cn3c(=O)c4cccn4c4c(C)ccnc43)CC2)cc1
inactive: Potency [1] | Potency [2] | Potency [3]

CC1OC(OC2C(OC3C(O[C@H]4CC[C@@]5(C)C(CC[C@]6(C)C5CC=C5C7CC(C)(C)CC(O)[C@]7(C)CC[C@]56C)C4(C)C)OC(C(=O)O)C(O)C3O)OCC(O)C2O)C(O)C(O)C1O (stereo partly drawn)
inactive: Potency [1] | outcome [2] inactive [at 9.23 µM] | activity change, negative = cell killing [3] 4.8% [at 9.23 µM]

C[C@@H](CC[C@@H]1[C@@]2(C)CCCC(C)(C)C2CC[C@@]1(C)O)CC(=O)O (stereo partly drawn)
inactive: Potency [1] | Potency [2] | Potency [3]

C=C1CCC2(C(=O)OC3OC(CO)C(O)C(O)C3O)CCC3(C)C(=CCC4C5(C)CCC(OC6OC(CO)C(OC7OC(C)C(O)C(O)C7O)C(OC7OCC(O)C(O)C7O)C6O)C(C)(C)C5CCC43C)C2C1 (stereo not drawn)
inactive: Potency [1] | outcome [2] inactive [at 9.23 µM] | activity change, negative = cell killing [3] -3.7% [at 9.23 µM]

Cc1cc(=O)oc2cc(NC(=O)[C@H](CCC(=O)O)NC(=O)[C@H](CC(C)C)NC(=O)[C@H](CC(C)C)NC(=O)OCc3ccccc3)ccc12 (Cbz-Leu-Leu-Glu-{AMC})
inactive: Potency [1] | Potency [2] | Potency [3]

C=CC(C)(CCC=C(C)C)O[C@@H]1O[C@H](CO)[C@@H](O)[C@H](O)[C@H]1O (stereo partly drawn)
inactive: Potency [1] | Potency [2] | Potency [3]

C[C@@H]1O[C@@H](O[C@H]2[C@H](O)[C@@H](O[C@@H]3O[C@H](CO)[C@H](O)[C@H](O)[C@H]3O)[C@H](O[C@H]3CC[C@@]4(C)C(CC[C@]5(C)C4CC=C4[C@@H]6CC(C)(C)CC[C@]6(C(=O)O[C@@H]6O[C@H](CO)[C@@H](O)[C@H](O)[C@H]6O)CC[C@]45C)C3(C)C)O[C@@H]2C(=O)O)[C@H](O)[C@H](O)[C@H]1O (stereo partly drawn)
inactive: Potency [1] | activity change, negative = viability loss [2] 0.405% [at 9.23 µM] | outcome [3] inactive [at 9.23 µM]

C=C1CC23CC1CCC2C12OC(=O)C(C)(C(O)CC1O)C2C3C(=O)O (stereo not drawn)
inactive: Potency [1] | Potency [2] | Potency [3]

Cc1occc(=O)c1O[C@@H]1O[C@H](CO[C@@H]2OC[C@](O)(CO)[C@H]2O)[C@@H](O)[C@H](O)[C@H]1O
inactive: Potency [1] | Potency [2] | Potency [3]

CC1(C)CC[C@]2(C(=O)O[C@@H]3O[C@H](CO)[C@@H](O)[C@H](O)[C@H]3O)CC[C@]3(C)C(=CCC4[C@@]5(C)CC[C@H](OC6OC(C(=O)O)C(OC7OC(CO)C(O)C(O)C7O)C(O)C6O)C(C)(C)C5CC[C@]43C)C2C1 (stereo partly drawn)
inactive: Potency [1] | activity change, negative = viability loss [2] -8.98% [at 9.23 µM] | activity change, negative = cell killing [3] -22.4% [at 9.23 µM]

CC1CCC2C(C)(C)[C@H](O)CC[C@]2(C)C12Cc1c(O)cc3c(c1O2)CN(C(CCC(=O)O)C(=O)O)C3=O (stereo partly drawn)
inactive: Potency [1] | Potency [2] | Potency [3]

CC(NC(=O)c1ccccc1N)C(=O)O (stereo not drawn)
inactive: Potency [1] | Potency [2] | Potency [3]

COC(=O)C1=CO[C@@H](O[C@@H]2O[C@H](CO)[C@@H](O)[C@H](O)[C@H]2O)[C@H]2[C@@H]1[C@H](O)[C@H](O)[C@]2(C)O
inactive: Potency [1] | Potency [2] | Potency [3]

CC(C)(O)[C@@H]1CC[C@]2(CO)[C@@H](O)CC[C@](C)(O)[C@H]2[C@@H]1O[C@@H]1O[C@H](CO)[C@@H](O)[C@H](O)[C@H]1O
inactive: Potency [1] | Potency [2] | Potency [3]

COc1cc(O[C@@H]2O[C@H](CO[C@H]3OC[C@](O)(CO)[C@H]3O)[C@@H](O)[C@H](O)[C@H]2O)cc(OC)c1O
inactive: Potency [1] | Potency [2] | Potency [3]

C=C(C(=O)O)C1CC(OC(=O)CC(C)CC)C2(C)CCCC(=C)C2C1 (stereo not drawn)
inactive: Potency [1] | Potency [2] | Potency [3]

C=C[C@@]1(C)CCC2=C([C@H]1OC(C)=O)[C@H](OC(C)=O)CC1[C@](C)(C(=O)OC)CC[C@H](OC(C)=O)[C@]21C (stereo partly drawn)
inactive: Potency [1] | Potency [2] | Potency [3]

C=C1C2(C)CC3C4(C)OC(C5OC56C4=CC(=O)OC6(C)C)C3(C)C13C(=O)OC(C)C3(O)C2=O (stereo not drawn)
inactive: Potency [1] | Potency [2] | Potency [3]

CC(C)C(NC(=O)c1ccc(O)cc1)C(=O)N1CCCC1C(=O)Nc1c(O)cccc1C(=O)O (stereo not drawn)
inactive: Potency [1] | Potency [2] | Potency [3]

C/C(=C\CCC(C)C1CC(O)C2(C)C3CCC4C(C)(C)C(OC5OCC(O)C(O)C5O)CCC45CC35CC(O)C12C)C(=O)O (stereo not drawn)
inactive: Potency [1] | Potency [2] | Potency [3]
